Laboratory results reported in ChEMBL document CHEMBL1157539, “Thousands of chemical starting points for antimalarial lead identification” (Nature, 2010).

These compounds were tested on HepG2 (assay: GSK_TCMDC: Percent inhibition of human HepG2 cell line. Test compounds present at 10uM.).
Type: functional

SMILES	Inhibition
Cc1cc2nc(-c3ccc(/C=C/C(=O)NCCc4ccccc4)cc3)[nH]c2cc1C	3%
COc1ccc2ncc(Cl)c(NCC3(O)CCC(NCc4ccc5c(n4)NC(=O)CS5)CC3)c2n1.Cl (stereo not given)	39%
CN1CCCC1CCNCc1ccc(-c2ccc(CNCCc3ccccc3)cn2)cc1.O=C(O)C(F)(F)F (stereo not given)	25%
Cl.N#Cc1ccc2c(c1)CCN(CCC1CCC(NC(=O)/C=C/c3ccc(Cl)c(Cl)c3)CC1)CC2 (stereo not given)	31%
COC(=O)c1cc(OC2CCOC2=O)cc2c1OC(C)(C)O2 (stereo not given)	6%
CCOCCCn1c(=N)c(C(=O)NCc2ccc(F)cc2)cc2c(=O)n3cccc(C)c3nc21	21%
NC1CCN(CCNCc2cccc(-c3ccc(-c4nc5cc(F)ccc5[nH]4)cc3)c2)C1.O=C(O)C(F)(F)F (stereo not given)	8%
O=C(NCCCCCN1CCC(c2c[nH]c3ccccc23)CC1)Nc1cccc(I)c1	70%
CCCCCC(C)C(C)c1cc(O)c2c(c1)OC(C)(C)CC2=Cc1ccncc1 (stereo not given)	0%
CC1CCCCC1N(C)C1CCN(CCCNC(=O)C=Cc2ccc(Cl)cc2Cl)CC1 (stereo not given)	53%
Cc1cc(NC2CCN(CC3CCCCC3)C2)nc(Nc2ccc(Cl)cc2)n1 (stereo not given)	26%
CC[C@H](C)CNC(=O)c1cncc(-c2ccc(CNCC3CNCCCO3)cc2)c1.O=C(O)C(F)(F)F (stereo not given in full)	0%
Cc1cccc(-c2nc3cc(NC(=O)c4ccc([N+](=O)[O-])o4)ccc3o2)c1	8%
Cc1ccccc1C1CCN(C2CCC(NC(=O)/C=C/c3cc(C(F)(F)F)ccc3F)CC2)CC1 (stereo not given)	56%
Cc1[nH]c(-c2ccc(F)cc2)cc1C(=O)NC1CCN(Cc2ccccc2)CC1	6%
COc1cc(Cc2cnc(N)nc2N)cc(OC)c1OCCCCC(=O)O.Cl	0%
Br.C/C=C/C=C/C1=NCCc2cc(OCCC)ccc21	0%
COc1ccc(OCCCN2CCCCC2)cc1S(=O)(=O)c1ccc(OCc2ccc(C(F)(F)F)cc2)cc1.Cl	52%
Cc1cc(N)nc2ccc(-c3ccc(CCN)cc3)cc12	31%
CCc1c(CCNCCCCCCNCCc2ccc(OC)cc2)ccc(OC)c1OC.Cl	16%

SMILES	Inhibition
COc1ccc(N2CCN(CCCCNC(=O)c3ccc(NC(=O)c4cc(Cl)cc(Cl)c4)cc3)CC2)c(OC)c1.Cl	21%
CN(C)CCN1CCN(CCCN2c3ccccc3Sc3ccc(C(F)(F)F)cc32)CC1.Cl	98%
CN(C)/C(=N/C(=N)NCc1ccc(Cl)c(Cl)c1)NCCCCCCN/C(=N\C(=N)NCc1ccc(Cl)c(Cl)c1)N(C)C	20%
O=C(/C=C/c1ccc(Cl)c(Cl)c1)NCCCCCN1CCC(NC(=S)Nc2ccc(Cl)cc2)CC1	62%
Cl.N=c1n(Cc2ccc(Cl)cc2)c2ccccc2n1CC(O)c1ccc(Cl)c(Cl)c1 (stereo not given)	58%
Cl.Nc1c2c(nc3ccc(NC(=O)CCCCCCc4ccccc4)cc13)CCCC2	100%
Cc1ncc(CN2CCC(C(=O)Nc3ccc(-c4nc5ccccc5o4)cc3)CC2)s1	0%
O=C(Cc1ccccc1)NC(c1ccccc1)c1ccc2cccnc2c1O (stereo not given)	49%
O=c1cc(NCCCNCc2ccc(C(F)(F)F)c(F)c2)[nH]c2ccccc12	5%
Nc1ccn([C@@H]2O[C@H](COC(c3ccccc3)(c3ccccc3)c3ccccc3)[C@@H](O)[C@@H]2O)c(=O)n1	26%
CNCCNCc1ccc(-c2ccc(-c3nc4ccccc4[nH]3)s2)cc1.O=C(O)C(F)(F)F	11%
O=C(NCCCCN1CC=C(c2ccc3c(c2OCC2CC2)CCCC3)CC1)c1ccc(-c2ccc(C(F)(F)F)cc2)cc1	25%
Nc1nccc2ccc(-c3cccnc3)cc12	9%
CN1CCN(CCCCCCNc2c3ccccc3nc3ccccc23)CC1.Cl	35%
CN1CCCc2ccc(NC(=O)c3cc(-c4ccc(Cl)cc4)cs3)cc2C1.O=C(O)C(F)(F)F	35%
COc1c(C2CCN(CCCCNC(=O)c3ccc(-c4ccc(Cl)cc4)cc3)CC2)ccc2c1C(C)(C)CCC2(C)C	94%
COc1ccc(Cl)cc1NC(=O)Nc1cc(C)nc2ccccc12	10%
CC(C)CCNC(=O)C1Cc2c([nH]c3ccc(Br)cc23)C2(CCN(CCc3ccccc3)CC2)N1 (stereo not given)	25%
Cc1cccc2nc(-c3cccc(-c4cccc(NC(=O)Cc5ccc[n+]([O-])c5)c4)c3)[nH]c12	0%
CCC(C)(C)c1ccc(Oc2ccc(NC(=O)Nc3ccc(Cl)c(Cl)c3)cc2)cc1	13%
